SMILES strings stand for the structures. “And” between values parts separate entries of the source, which are not always exact repeats. Equal entries are not always repeated. This is part of a sample that, as a whole, favours compounds with a hit. Of some 83,000 tested, about 20% had one in any assay.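 A percent growth of 40 corresponds to 60% growth inhibition; 0 means no net growth; -100 means all cells died. Active threshold: below 10.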 The source made the active and inactive calls.

In the assay the test system is MDA-MB-468 breast. Nature of the assay: NCI-60 one-dose screen, 48 h (100 = growth as untreated, 0 = no growth, -100 = all killed). Particulars: 10 µM unless noted.
On to `NC(N)=Nc1nc2ccccc2n2c1nc1ccccc12`, for which the growth is 35.1% (inactive). The figure for `CCCn1ccnc1C(O)c1ccc(OCc2ccccc2)c(OC)c1` (stereo not given) is 90.5% (inactive). The figure for `Cc1cn(-c2cc(NC(=O)c3ccc(C)c(Nc4nccc(-c5cccnc5)n4)c3)cc(C(F)(F)F)c2)cn1` is 37.2% (inactive). In the case of `C[n+]1c2ccccc2nc2c(N)cc(N)cc21`, the growth was -5.14% (active). On to `O=C(NNC(=S)Nc1ccccc1)c1ccc(Nc2ncnc3c2cnn3-c2cccc(Br)c2)cc1`, for which the growth was 101% (inactive). For `CCCCOc1c(N)cc(Cl)cc1C(=O)OCCN(CC)CC` the value was 112% (inactive); for `Cn1cc(-c2cc(N)n3nc(-c4cn(C)c5ccccc45)cc3n2)c2ccccc21`, 75% (inactive). For `CC1(C)CC(=O)c2c(ccc(C(=O)C[C@@H](N)CO)c2N)O1` the value was 5.3% (active). As to `COc1cc(-c2csc(NC(=O)Nc3ccc(Cl)c(C(F)(F)F)c3)n2)cc(OC)c1OC`, the growth was -12.7% (active).

Take `CCCCNCC(O)c1cc(-c2ccc(C(F)(F)F)cc2)nc(-c2ccc(C(F)(F)F)cc2)c1` (stereo not given): the growth was -87.9% (active). For `ICCC(c1ccccc1)(c1ccccc1)c1ccccc1` the value was 22.6% (inactive). Take `COc1cccc(/C=C/C(=O)c2cc3c(N)c(C(=O)Nc4ccccc4)sc3nc2C)c1`: the growth was 15.3% (inactive). As for `COc1ccc2c(c1)c(-c1nonc1-c1cn(C)c3ccccc13)cn2C`, the growth is 13.9% (inactive). As for `Nc1c(Br)cc(O)c2c1C(=O)c1ccccc1C2=O`, the growth is -9.43% (active). For `CC(c1cc(Cl)ccc1O)c1cc(Cl)ccc1O` the value was 6.87% (active).

As to `NS(=O)(=O)c1ccc(CCN2C(=O)/C(=C\c3ccccc3)C=C2c2ccc(Cl)cc2)cc1`, the growth was 103% (inactive). In the case of `COc1cc(-c2ncn(/C=C\c3nnco3)n2)cc(C(F)(F)F)c1`, the growth was -28.9% (active). Regarding `Fc1cccc(Oc2ccc(Nc3ncnc4ccc(OCCCN5CCOCC5)cc34)cc2Cl)c1`, the growth is -14.1% (active). With `CN1CCN(Cc2ccc(NC(=O)c3nc4ccc5[nH]ncc5c4c4c3CCCC4)cc2C(F)(F)F)CC1`, the growth was -92.9% (active).

On to `CC1=NN(c2nc(SCC(=O)Nc3nc4ccc(C)cc4s3)nc(-c3ccccc3)c2C#N)C(=O)C1`, for which the growth was 111% (inactive). Take `Clc1cccc(Cl)c1Cn1c(-c2cncs2)nc2ccccc21`: the growth was 52.6% (inactive). The figure for `CC(C)CCN(CCCNc1c2c(nc3ccccc13)CCCC2)CCC(C)C` is 57.2% (inactive); for `O=C1N(C[P+](c2ccccc2)(c2ccccc2)c2ccccc2)CCCN1C[P+](c1ccccc1)(c1ccccc1)c1ccccc1` it is 105% (inactive).

As to `O=C(NC(Cc1ccccc1)C(=O)CCl)OCc1ccccc1` (stereo not given), the growth is 79.8% (inactive). Turning to `CCc1ccc(CCC(=O)Nc2ncc(Cc3ccc(Cl)cc3)s2)o1`, the growth is 0.812% (active). Consider `O=C(/C=C/c1ccc(Cl)cc1)c1ccc(NC(=O)N2CCN(c3cc4c(cc3F)c(=O)c(C(=O)O)cn4C3CC3)CC2)cc1`, for which the growth was 96.6% (inactive).

Consider `COc1ccccc1N1CCCCC1`, for which the growth was 118% (inactive). For `CN1CCN(C(=O)c2ccc(NC(=O)c3cc4c(nn3)NCCN4Cc3cc(Cl)ccc3Cl)cc2)CC1`, the growth is 60.9% (inactive). As for `COc1cccc(/C=C/C(=O)c2cc3c(N)c(C(=O)Nc4cccc(Cl)c4C)sc3nc2C)c1`, the growth is -7.04% (active). Regarding `O=C(CN1CCOCC1)NNc1ncnc2ccccc12`, the growth was 55.9% (inactive). As for `CC(C)c1ccc2c(c1)CCC1C2CCCC1(C)NCc1ccccc1` (stereo not given), the growth was -44.5% (active). Regarding `O=S(=O)(NCCNc1nccc(-c2c(-c3ccc(F)c(O)c3)nc3occn23)n1)c1ccc(Cl)cc1`, the growth is 95.6% (inactive). For `O=S(=O)(Cc1ccc(Cl)cc1Cl)c1ccc(Cl)cc1` the value was -29.8% (active); for `CCOc1cccc2c(NC(C)CCCN(CC)CC)c(C)cnc12` (stereo not given), 92.9% (inactive); for `CCN(CC)CCCC(C)Nc1c2ccc(C)cc2nc2ccc(OC)cc12` (stereo not given), -65.1% (active). On to `COc1cc(C2c3cc4c(cc3C(OC(=O)C[n+]3ccccc3)C3COC(=O)C23)OCO4)cc(OC)c1OC` (stereo not given), for which the growth was 5.13% (active). For `Nn1c(=O)c(=O)[nH]c2c(cnn2-c2ccccc2)c1=O` the value was 105% (inactive). The figure for `CCOC(=O)Nc1ccc2nc(Sc3ccc(Cl)cc3)sc2c1` is 0.385% (active); for `O=C(CCl)N(O)c1ccc(/C=C/c2ccccc2)cc1` it is 25% (inactive) and 6.6% (active). For `C=CC(=O)OC1CCC(C(C)(C)CC)CC1` (stereo not given) the value was 108% (inactive).

Values taken from PubChem BioAssay (NCI).
